Screening results from PubChem BioAssay.
FGF22 binding: binders of human FGF22 protein, primary screen, FGF22 synaptogenesis inhibitor project, biophysical, thermal shift, single point | activity (Tm shift, normalised), % at 9.99 µM | 340,000 tested, 1.5% active | AID 651658, 2012 | recombinant FGF22 thermal shift, SYPRO orange fluorescence; percent of sucrose octasulfate shift, DMSO zero | Fibroblast growth factor 22 (Homo sapiens), Q9HCT0;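 active = mean Tm shift, scaled 0 neutral to 100 positive control, at about 1.3% or above, every replicate too, limit read from the data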
Target sequence (Q9HCT0 whole entry, looked up): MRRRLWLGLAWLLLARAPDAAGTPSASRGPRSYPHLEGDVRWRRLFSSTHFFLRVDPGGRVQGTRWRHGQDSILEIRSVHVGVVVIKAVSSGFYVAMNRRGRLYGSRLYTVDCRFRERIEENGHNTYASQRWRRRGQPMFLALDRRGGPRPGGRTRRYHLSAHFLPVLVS
F508del corr: F508del CFTR correction, initial screen, CFBE line, single point. CFBE cells, YFP halide quenching; stimulated with forskolin plus potentiator P3; % fluorescence drop versus neutral controls. activity (quench increase), % at 7.58 µM. 350,000 tested, 0.36% active. AID 720511, 2013;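 active = mean added fluorescence quench of at least 8% versus neutral control, with both replicates also reaching 8%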;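 also: cells transiently co-express mutant CFTR-F508del with the halide-sensitive YFP; corrector assay measuring rescue of mutant channel to the surface after 24 h compound exposure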
Vif inh: HIV Vif self-association inhibitors, primary screen, imaging, HEK293T, single point | AID 602346, 2012 | inhibition, % at 7.49 µM | HEK293T cells, Vif self-association by quenched fluorescence, 24 h | 340,000 tested, 0.35% active; in the data active = inhibition above about 50%, passing the limit was not always enough
Hits are given with their value. Shown are actives, neighbours in structure and some others; about 1.7% of the full set was active somewhere.

Results for CCOc1ccc(OCc2cccc(C(=O)N3CCCCCC3)c2)cc1 ?
FGF22 binding: inactive; Vif inh: inactive

How did CC(C)C(c1nnnn1Cc1cccs1)N1CCN(C2CCCC2)CC1 (stereo not drawn) do in these assays?
Vif inh: inactive

How did O=C(CN1CCOCC1)N[C@H]1CC[C@H](CCNC(=O)C2CCCC2)O[C@H]1CO do in these assays?
FGF22 binding: inactive; F508del corr: inactive

How did CC(=O)NNC(=O)c1sc(=S)n2c1[nH]c(=O)c1sccc12 do in these assays?
FGF22 binding: 43.0; F508del corr: inactive; Vif inh: inactive

Results for COc1ccc(CN(C)C[C@@H]2Oc3ccc(NC(=O)Nc4c(C)noc4C)cc3CC(=O)N([C@H](C)CO)C[C@@H]2C)cc1 ?
FGF22 binding: inactive; F508del corr: inactive

What do the screens show for `Cc1ccc(S(=O)(=O)N2CCOC2CNC(=O)C(=O)NCCc2c[nH]c3ccccc23)cc1` (stereo not drawn)?
FGF22 binding: 44; F508del corr: inactive; Vif inh: inactive

Results for C[C@H]1CN([C@@H](C)CO)C(=O)c2cccc(NC(=O)c3nc4ccccc4s3)c2O[C@@H]1CN(C)S(=O)(=O)c1ccc(Cl)cc1 ?
FGF22 binding: inactive; F508del corr: inactive

How did CC(C)CC#Cc1ccc([C@@H]2[C@@H](CO)N3CCCCN(C(=O)NC4CCCC4)C[C@H]23)cc1 do in these assays?
FGF22 binding: inactive; F508del corr: 9.8

Results for CC(C)c1ccc(S(=O)(=O)Nc2ccc(SC(F)F)cc2)cc1 ?
Vif inh: inactive

Results for COc1cccc(C(=O)NCC2(c3ccccc3)CCCC2)c1 ?
FGF22 binding: 43.0; F508del corr: inactive; Vif inh: inactive

Results for O=C1NC(=Nc2ccccc2)S/C1=C\c1cccs1 ?
FGF22 binding: inactive; F508del corr: inactive; Vif inh: inactive

How did COc1ccc(-c2cc3ccccc3cn2)cc1 do in these assays?
FGF22 binding: 44; F508del corr: inactive; Vif inh: inactive

What do the screens show for `COC(=O)[C@]1(C)N[C@H](CN(C)C(C)=O)[C@@H]2C(=O)N(Cc3ccccc3)C(=O)[C@@H]21`?
FGF22 binding: 43.9; F508del corr: inactive; Vif inh: inactive

Results for COc1ccc(-c2cc(NC=O)c3ncc(-c4ccc(OC)c(OC)c4)n3c2)cc1 ?
FGF22 binding: inactive; F508del corr: 8.4; Vif inh: inactive

What do the screens show for `Cc1ccc(OCCC(=O)Nc2ccc(S(=O)(=O)N3CCCC3)cc2)cc1`?
FGF22 binding: inactive; F508del corr: inactive; Vif inh: inactive

What do the screens show for `COc1ccc([C@H]2/C=C\CN(C(=O)c3ccc(C)cc3)[C@@H](C)C(=O)N2Cc2ccc(F)cc2)cc1`?
FGF22 binding: inactive; F508del corr: inactive; Vif inh: inactive

How did Cc1c(C(=O)NCc2ccccn2)oc2ccc(S(=O)(=O)N3CCC4(CC3)OCCO4)cc12 do in these assays?
FGF22 binding: 43; F508del corr: inactive; Vif inh: inactive

Results for CN1C(=O)c2cc(NC(=O)C3CCOCC3)ccc2OC[C@H]2O[C@@H](CC(=O)NCC3CC3)CC[C@H]21 ?
FGF22 binding: inactive; F508del corr: inactive

What do the screens show for `COC(=O)C1CC(O)CN1C(=O)Nc1ccccc1` (stereo not drawn)?
FGF22 binding: 43.3; F508del corr: inactive; Vif inh: inactive

Results for C[C@H]1CN([C@@H](C)CO)C(=O)Cc2cc(NC(=O)Nc3cccc4ccccc34)ccc2O[C@H]1CN(C)Cc1ccccc1 ?
FGF22 binding: inactive; F508del corr: inactive

What do the screens show for `Cc1cc(C(=O)Nc2cccc3c2O[C@@H](CN(C)S(=O)(=O)c2ccc(F)cc2)[C@H](C)CN([C@H](C)CO)C3=O)n(C)n1`?
FGF22 binding: inactive; F508del corr: inactive

Results for C=CCNC(=O)c1ccccc1NC(=O)COc1ccc(OC)cc1 ?
FGF22 binding: 44; F508del corr: inactive; Vif inh: inactive

What do the screens show for `Cc1ccc(C(=O)N/C(=C\c2sccc2C)C(=O)NCc2ccco2)cc1`?
Vif inh: 51

What do the screens show for `CCCCN1C2=NCCCN2c2ccccc21`?
Vif inh: inactive

What do the screens show for `O=C(C[C@H]1C=C[C@@H](NC(=O)c2ccncc2)[C@@H](CO)O1)NCC1CCCCC1`?
FGF22 binding: inactive; F508del corr: inactive

Results for C[C@H]1CN([C@@H](C)CO)C(=O)c2c(c3ccccc3n2C)-c2ccccc2CO[C@@H]1CN(C)C(=O)[C@H]1CCCN1C ?
FGF22 binding: inactive; F508del corr: inactive

How did CCCCCCCN1C2=NCCCN2c2ccccc21 do in these assays?
FGF22 binding: 43; Vif inh: inactive

Results for C[C@@H]1CN([C@@H](C)CO)C(=O)c2cc(/C=C/c3ccccc3)cnc2O[C@@H]1CN(C)C(=O)Cc1cccnc1 ?
FGF22 binding: inactive; F508del corr: inactive

How did CC1CC(C)CN(C(=O)COC(=O)CCC(=O)c2cccs2)C1 (stereo not drawn) do in these assays?
FGF22 binding: 43.6; F508del corr: inactive; Vif inh: inactive

How did C[C@H]1CN([C@@H](C)CO)C(=O)c2cccc(NC(=O)Nc3ccc4c(c3)OCO4)c2O[C@H]1CN(C)CC1CCCCC1 do in these assays?
FGF22 binding: inactive; F508del corr: inactive

What do the screens show for `CN(C)/C=C/C(=O)c1ccccc1`?
FGF22 binding: inactive; F508del corr: inactive; Vif inh: inactive

Results for C[C@@H]1CCCCO[C@H](CN(C)Cc2ccc(C(F)(F)F)cc2)[C@@H](C)CN([C@@H](C)CO)C(=O)c2cc(NC(=O)CCCN(C)C)ccc2O1 ?
FGF22 binding: inactive; F508del corr: inactive

Results for CCOP(=O)(c1ccccc1)c1nc(-c2ccccc2C)oc1NCc1ccccc1 (stereo not drawn) ?
FGF22 binding: inactive; F508del corr: inactive; Vif inh: inactive

Results for COc1ccc(-c2cnc3c(c2)C(=O)N([C@@H](C)CO)C[C@H](C)[C@@H](CN(C)C(=O)C2CCCCC2)O3)cc1 ?
FGF22 binding: inactive; F508del corr: inactive

What do the screens show for `Cn1c(=O)c2cc(NC(=S)NCc3ccccc3F)ccc2n1Cc1cccc(C(F)(F)F)c1`?
FGF22 binding: 3.9; F508del corr: inactive; Vif inh: inactive

Results for COc1cccc(NC(=O)N[C@H]2CC[C@H](CC(=O)N3CCCCC3)O[C@@H]2CO)c1 ?
FGF22 binding: inactive; F508del corr: inactive

What do the screens show for `CCCN1CNC(=S)N(c2ccc(C)cc2C)C1`?
FGF22 binding: inactive; F508del corr: inactive; Vif inh: inactive

How did C[C@@H]1CCCCO[C@H](CN(C)Cc2ccncc2)[C@H](C)CN([C@@H](C)CO)C(=O)c2cc(NS(C)(=O)=O)ccc2O1 do in these assays?
FGF22 binding: inactive; F508del corr: inactive

What do the screens show for `Cc1cccc(NC(=O)CNC(=O)CSc2ncccn2)c1C`?
FGF22 binding: inactive; F508del corr: inactive; Vif inh: inactive

Results for Cn1c(CNc2ccc(Cl)cc2)nc2ccccc21 ?
Vif inh: inactive

How did O=C(NC1CCCCC1)N1CC(=O)N2[C@@H](CO)[C@H](c3ccc(-c4cccc(F)c4)cc3)[C@@H]2C1 do in these assays?
FGF22 binding: inactive; F508del corr: inactive
